From PubChem BioAssay
The list is not random: actives were taken first. Their share in the collection is about 19%.
HepG2 tox: counter-screen for TGF-b inhibitors: cytotoxicity in HepG2 cells. Potency, µM (top dose mostly 46.1 µM), inactives show top-dose activity change, negative = cytotoxicity, hits mostly cytotoxic. HepG2 CAGA-GFP viability, ATP luminescence, 18 h. AID 588856. hit rate 0.76% among 410,000; further: potency means the concentration at half of the fitted maximal effect
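HepG2 CAGA-GFP cells (1000/well, DMEM with 1% FBS) received compound, then TGF-beta at 500 pg/mL final, and were incubated 18 hours at 37 degrees C. Viability was read by CellTiter-Glo luminescence. Media-only wells were set as complete cell-killing and DMSO as no toxicity.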
DT40 TDP1 no CPT: qHTS for Inhibitors of human tyrosyl-DNA phosphodiesterase 1 (TDP1): qHTS in cells in absence of CPT; DT40 Tdp1-/- hTDP1 cells, no CPT, ATP luminescence, 48 h; Potency, µM (titrated, usually from 46.2 µM), for the others: at the highest dose activity change, negative = growth inhibition, most hits filed as inhibitors; hit rate 15% among 420,000; further: potency means the concentration at half of the fitted maximal effect; on the % scale 0 is the no-effect control and ±100 the full control effect; nearly all actives have a fitted effect of over 55% in size
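Cells were dispensed at 400 per well, compounds added by pin tool, plates incubated ≥48 hr at 37 °C, then CellTiter-Glo added for 30 min at room temperature before luminescence reading. Line: DT40 Tdp1-/- complemented with hTDP1; camptothecin omitted.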
TDP1 cell CPT: DT40-hTDP1 cell growth loss with CPT | chicken DT40 Tdp1-/-;hTDP1 cells + 20 nM CPT, ATP luminescence, 48 h | Potency, µM (titrated, usually from 46.2 µM), inactives show top-dose activity change, negative = growth inhibition, most hits filed as inhibitors | hit rate 12% among 420,000; further: potency means the concentration at half of the fitted maximal effect; on the % scale 0 is the no-effect control and ±100 the full control effect; nearly all actives have a fitted effect of over 55% in size
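Chicken DT40 Tdp1-/- cells complemented with human TDP1, 400 cells/well, exposed to compounds plus 20 nM camptothecin for at least 48 h at 37 C; viability read as ATP content by CellTiter-Glo luminescence.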
S-ASM inh: inhibitors of human secretory acid sphingomyelinase; P17405; placental ASM, HMU-PC fluorogenic substrate, 60 min; Potency, µM (doses to about 57.5 µM), for the others: at the top dose activity change, negative = inhibition, actives largely listed as inhibitors; hit rate 0.006% among 340,000; further: potency means the concentration at half of the fitted maximal effect
Target sequence (P17405 47-631 limits assumed): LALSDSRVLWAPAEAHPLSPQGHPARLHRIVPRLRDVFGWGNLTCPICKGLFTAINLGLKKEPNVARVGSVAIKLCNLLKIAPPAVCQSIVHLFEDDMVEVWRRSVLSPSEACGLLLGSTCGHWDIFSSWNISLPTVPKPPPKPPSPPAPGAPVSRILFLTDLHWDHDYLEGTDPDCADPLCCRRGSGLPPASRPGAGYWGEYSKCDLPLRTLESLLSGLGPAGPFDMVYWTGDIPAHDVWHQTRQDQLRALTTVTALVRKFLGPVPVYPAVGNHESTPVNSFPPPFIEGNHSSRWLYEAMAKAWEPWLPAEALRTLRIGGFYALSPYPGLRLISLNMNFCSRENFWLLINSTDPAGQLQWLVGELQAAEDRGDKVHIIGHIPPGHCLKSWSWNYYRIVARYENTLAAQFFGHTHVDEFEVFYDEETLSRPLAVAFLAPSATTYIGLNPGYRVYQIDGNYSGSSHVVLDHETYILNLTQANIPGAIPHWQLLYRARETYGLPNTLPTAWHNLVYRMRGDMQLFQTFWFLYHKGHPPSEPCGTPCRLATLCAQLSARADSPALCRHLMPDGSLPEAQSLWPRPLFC
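qHTS format. ASM enzyme prepared from human placenta hydrolyses the fluorogenic substrate HMU-PC0 (9 uM final) over 60 min at 37 °C after a 10 min compound preincubation.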
IL-1B inflam inh: inflammasome signaling inhibition, IL-1 beta readout; THP-1 LPS/ATP IL-1B secretion, AlphaLISA, 16 h; hits give low values; activity change, % at 57.5 µM; hit rate 4.7% among 360,000; AID 743279; in the data active means activity change below about -50%; inconclusive means mostly about -30% to -49%; further: on the % scale 0 is the no-effect control and ±100 the full control effect
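THP-1 cells pretreated 1 hr with compounds (up to 57.5 uM final), then stimulated with LPS (250 ng/mL final) plus ATP (1.25 mM final); secreted IL-1B measured by AlphaLISA after 16 hr, decreased signal indicating inhibition.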
TGFb inhibitor: inhibitors of TGF-b signaling; HepG2 CAGA-GFP TGF-b/SMAD3 reporter, GFP fluorescence, 18 h; TGF-beta stimulated, 500 pg/mL final; Potency, µM (top dose mostly 46.1 µM), for the others: at the top dose activity, negative = inhibition, actives largely listed as inhibitors; hit rate 1.2% among 410,000; further: potency means the concentration at half of the fitted maximal effect; on the % scale 0 is the no-effect control and ±100 the full control effect; nearly all actives have a fitted effect of over 65% in size
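Per well, imaged GFP fluorescence of HEPG2 CAGA-GFP cells gives the signal; cells get compound, then TGF-beta (500 pg/mL final), 18 h at 37 degrees C; %Activity versus -TGF-beta and +DMSO controls.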
* hit, by the source's call; ? = inconclusive; . = no result given; ! = not confirmed by another sample. Unless noted, the call rests on the fitted dose curve; in most records, active means well fitted curve in the direction sought with a large enough effect; inconclusive means small, poorly fitted or top-dose-only effect, or another doubt; inactive means no such curve, though single readings can be large; an effect the other way counts as inactive or inconclusive.

SMILES | HepG2 tox | DT40 TDP1 no CPT | TDP1 cell CPT | S-ASM inh | IL-1B inflam inh | TGFb inhibitor
COc1cccc(C(=O)Nc2cc(-c3cn4cccnc4n3)ccc2C)c1OC | -18% | 16µM* | ? | . | . | -14%
COc1ccc(NC(=O)C2=C(C)Nc3nc(SC)nn3C2c2cc(OC)ccc2OC)cc1 (stereo not given) | -9% | 3% | 4% | . | . | -13%
CSc1ccc(CCNC(=O)c2c(C)oc3ncn(C)c(=O)c23)cc1 | 4% | 18µM* | ? | . | . | ?
O=C(CN1CCCCCC1)Nc1ccc(Br)cn1 | -4% | 0% | -12% | 7% | 15 | -4%
O=C(C1CCC(CNS(=O)(=O)c2ccccc2)CC1)N1CCOCC1 (stereo not given) | -13% | -12% | 1% | 3% | -19 | 4%
COc1ccc(CC(=O)N/N=C/c2c(C)n(C)c3ccccc23)cc1OC | -27% | 9.2µM* | 9.2µM* | -14% | 33 | ?
CCc1ccc(OCCCC(=O)NCc2ccccc2)cc1 | -14% | 21µM* | 29µM* | 0% | 6 | -28%
CCN(Cc1ccc(NC(C)=O)cc1)CC1CCCN(CCc2cccc(OC)c2)C1 (stereo not given) | -27% | 21µM* | ? | 0% | -11 | -8%
CCOC(=O)c1c(NC(=O)c2ccc(S(=O)(=O)N3CCCC(C)C3)cc2)sc2c1CC(C)(C)NC2(C)C (stereo not given) | 13µM* | 21µM* | 16µM* | . | . | ?
Cc1ccc(NCc2cccn2-c2nnc(N3CCC(C(=O)NCc4ccccc4C)CC3)s2)cc1 | -17% | 16µM* | ? | . | . | .
Brc1ccc2nc(C3CCCCC3)c(Cc3ccsc3)n2c1 | 3% | 16µM* | 21µM* | . | 0 | -32%
Cc1ccc(CSc2cn(CC(=O)N3CCCCCC3)c3ccccc23)cc1 | -24% | 21µM* | ? | . | . | ?
COCCCC1CCN(C(=O)CCc2nnc(CCCCc3ccccc3)o2)CC1 | -5% | 15µM* | ? | -1% | 6 | -16%
COc1cc(F)ccc1-c1cc(C(=O)Nc2ccc(C)c(NS(C)(=O)=O)c2)[nH]n1 | -61% | -22% | ? | . | -4 | ?
Cc1ccc(-c2cn3c(n2)sc2cc(C(=O)NC4CCCc5ccccc54)ccc23)cc1 (stereo not given) | 0% | 13µM* | 13µM* | . | . | 33%
O=C(NC1CCCC1)C1C(c2ccc(C(F)(F)F)cc2)=Nc2ccccc2N1C(=O)c1cccc2ccccc12 (stereo not given) | . | ? | ? | . | -7 | .
Cc1c(CNC2CCCCCC2)c(C(=O)O)c(C)n1Cc1c(F)cccc1Cl | 4% | ? | ? | . | . | 2%
Cc1ccc(C)c(OCCCCn2cnc3ccccc3c2=O)c1 | -36% | ? | ? | -3% | 12 | 17%
c1ccc(CN2CCC(=NNc3nc4ccccc4[nH]3)CC2)cc1 | -36% | -24% | 3% | 1% | 120 | -3%
CCn1c(SCC(=O)Nc2ccc(NC(C)=O)cc2)nc2c1c(=O)n(C)c(=O)n2C | -16% | ? | -1% | 16% | 9 | -14%
COc1cc2c(-c3ccc(O)cc3)nc3c(c(C)nn3-c3ccccc3)c2cc1OC | -4% | 18µM* | 12µM* | 246% | 22 | -26%
CCCS(=O)(=O)NCCc1csc2nc(-c3ccc(C)cc3)nn12 | 3% | 23µM* | ? | . | . | 17%
O=C(CC1C(=O)NC2CCCCC2N1C(=O)c1ccc([N+](=O)[O-])cc1)Nc1ccccc1 (stereo not given) | -11% | 16µM* | ? | -2% | 10 | -8%
Cc1cc(NS(=O)(=O)c2ccc(NC(=O)COc3ccc(Cl)cc3)cc2)nc(C)n1 | -2% | ? | ? | . | . | -1%
COc1ccc(Cn2c(CO)cnc2SCC(=O)Nc2cc(C)on2)cc1 | -1% | 20% | 1% | -3% | 10 | 12%
